Drawing on ChEMBL document CHEMBL1961873, “Compounds: GSK PKIS; Assays: Nanosyn kinase panel” (2012), this text covers inhibition for 7 compounds.

Structures are written as SMILES.

Assay [1] concerns the target Serine/threonine-protein kinase MARK2 (Homo sapiens) (UniProt Q7KZI7). The note with it: at 1 µM.
Assay [2] deals with PAS domain-containing serine/threonine-protein kinase (Homo sapiens) (UniProt Q96RG2). The note with it: at 0.1 µM.
Assay [3] has the same target. As to conditions: at 1 µM.
The target of assay [4] is Phosphorylase b kinase gamma catalytic chain, skeletal muscle/heart isoform (Homo sapiens) (UniProt Q16816). As to conditions: at 0.1 µM.
Assay [5] shares this target. The note with it: at 1 µM.
Assay [6] deals with T1, Phosphorylase b kinase gamma catalytic chain, liver/testis isoform (Homo sapiens) (UniProt P15735).
T1 sequence (whole entry): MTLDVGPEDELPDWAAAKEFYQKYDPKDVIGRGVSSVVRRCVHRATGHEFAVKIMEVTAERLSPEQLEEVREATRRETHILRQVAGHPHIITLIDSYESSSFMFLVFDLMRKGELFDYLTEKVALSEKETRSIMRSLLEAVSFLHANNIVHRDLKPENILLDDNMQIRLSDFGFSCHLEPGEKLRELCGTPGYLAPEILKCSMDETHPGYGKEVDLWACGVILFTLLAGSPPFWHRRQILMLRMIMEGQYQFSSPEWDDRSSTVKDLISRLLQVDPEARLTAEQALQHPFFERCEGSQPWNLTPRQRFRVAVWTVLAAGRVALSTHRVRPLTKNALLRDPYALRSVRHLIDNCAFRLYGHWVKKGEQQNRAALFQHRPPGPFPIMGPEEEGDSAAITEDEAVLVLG
The note with it: at 0.1 µM.

For assay [7], the target named is T1, Phosphorylase b kinase gamma catalytic chain, liver/testis isoform (Homo sapiens). As to conditions: at 1 µM.
Assay [8] addresses Serine/threonine-protein kinase pim-1 (Homo sapiens) (UniProt P11309). The note with it: at 0.1 µM.
For assay [9] the target is unchanged. As to conditions: at 1 µM.
The target in assay [10] is Serine/threonine-protein kinase pim-2 (Homo sapiens) (UniProt Q9P1W9). As to conditions: at 0.1 µM.
Chain of Serine/threonine-protein kinase pim-2 (Homo sapiens) (Q9P1W9 whole entry, looked up): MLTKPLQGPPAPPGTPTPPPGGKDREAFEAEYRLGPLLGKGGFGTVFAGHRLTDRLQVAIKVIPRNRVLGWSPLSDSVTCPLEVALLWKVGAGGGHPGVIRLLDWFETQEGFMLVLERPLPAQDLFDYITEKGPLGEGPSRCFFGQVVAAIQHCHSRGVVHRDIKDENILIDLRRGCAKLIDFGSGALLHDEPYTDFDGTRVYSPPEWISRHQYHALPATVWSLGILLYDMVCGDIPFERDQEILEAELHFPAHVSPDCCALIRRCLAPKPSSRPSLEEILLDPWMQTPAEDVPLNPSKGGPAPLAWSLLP
Assay [11] shares this target. As to conditions: at 1 µM.
In assay [12] the target is Serine/threonine-protein kinase pim-3 (Homo sapiens) (UniProt Q86V86). The note with it: at 0.1 µM.
Assay [13] has the same target. The note with it: at 1 µM.
Assay [14] addresses T2, MAP kinase-activated protein kinase 5 (Homo sapiens) (UniProt Q8IW41).
T2 sequence (whole entry): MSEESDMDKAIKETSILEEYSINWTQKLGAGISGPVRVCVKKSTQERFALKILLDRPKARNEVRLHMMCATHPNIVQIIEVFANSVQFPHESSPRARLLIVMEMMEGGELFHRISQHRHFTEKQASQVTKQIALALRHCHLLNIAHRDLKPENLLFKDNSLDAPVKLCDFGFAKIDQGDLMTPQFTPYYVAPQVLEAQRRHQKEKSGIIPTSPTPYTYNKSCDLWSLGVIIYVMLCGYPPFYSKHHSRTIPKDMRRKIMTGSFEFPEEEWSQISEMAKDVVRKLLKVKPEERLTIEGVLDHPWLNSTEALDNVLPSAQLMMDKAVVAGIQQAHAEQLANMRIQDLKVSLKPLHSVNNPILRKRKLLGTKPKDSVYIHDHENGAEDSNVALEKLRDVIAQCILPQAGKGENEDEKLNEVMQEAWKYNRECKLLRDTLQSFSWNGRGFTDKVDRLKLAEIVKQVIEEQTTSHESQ
As to conditions: at 0.1 µM.

The target of assay [15] is T2, MAP kinase-activated protein kinase 5 (Homo sapiens). As to conditions: at 1 µM.
Assay [16] concerns the target Serine/threonine-protein kinase SIK1 (Homo sapiens) (UniProt P57059). The note with it: at 0.1 µM.
For assay [17] the target is unchanged. The note with it: at 1 µM.
For assay [18], the target named is Serine/threonine-protein kinase SIK2 (Homo sapiens) (UniProt Q9H0K1). The note with it: at 0.1 µM.
Chain of Serine/threonine-protein kinase SIK2 (Homo sapiens) (Q9H0K1 whole entry, looked up): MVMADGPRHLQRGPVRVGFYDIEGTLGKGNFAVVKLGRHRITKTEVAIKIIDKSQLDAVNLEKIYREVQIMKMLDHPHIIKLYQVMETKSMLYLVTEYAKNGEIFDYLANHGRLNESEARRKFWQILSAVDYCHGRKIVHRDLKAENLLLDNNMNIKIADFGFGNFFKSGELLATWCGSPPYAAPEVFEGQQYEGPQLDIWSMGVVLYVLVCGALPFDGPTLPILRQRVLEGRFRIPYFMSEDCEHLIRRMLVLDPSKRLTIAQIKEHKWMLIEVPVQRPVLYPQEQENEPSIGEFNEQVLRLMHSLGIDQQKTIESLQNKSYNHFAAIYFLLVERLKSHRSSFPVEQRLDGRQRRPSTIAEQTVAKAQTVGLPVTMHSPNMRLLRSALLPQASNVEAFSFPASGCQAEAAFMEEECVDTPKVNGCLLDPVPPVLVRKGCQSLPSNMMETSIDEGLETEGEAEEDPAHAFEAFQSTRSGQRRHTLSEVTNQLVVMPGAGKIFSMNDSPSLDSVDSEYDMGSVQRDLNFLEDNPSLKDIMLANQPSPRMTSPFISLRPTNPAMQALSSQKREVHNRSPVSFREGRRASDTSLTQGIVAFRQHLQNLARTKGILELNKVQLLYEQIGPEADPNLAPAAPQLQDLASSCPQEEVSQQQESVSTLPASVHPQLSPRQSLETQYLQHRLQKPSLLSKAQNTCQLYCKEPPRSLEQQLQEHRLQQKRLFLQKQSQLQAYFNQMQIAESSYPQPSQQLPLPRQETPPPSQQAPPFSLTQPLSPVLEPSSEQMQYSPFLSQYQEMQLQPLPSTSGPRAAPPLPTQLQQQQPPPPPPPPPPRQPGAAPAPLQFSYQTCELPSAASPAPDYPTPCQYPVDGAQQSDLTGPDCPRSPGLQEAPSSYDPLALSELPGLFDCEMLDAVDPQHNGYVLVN
Assay [19] shares this target. The note with it: at 1 µM.
Assay [20] addresses T3, Serine/threonine-protein kinase TBK1 (Homo sapiens) (UniProt Q9UHD2).
T3 sequence (whole entry): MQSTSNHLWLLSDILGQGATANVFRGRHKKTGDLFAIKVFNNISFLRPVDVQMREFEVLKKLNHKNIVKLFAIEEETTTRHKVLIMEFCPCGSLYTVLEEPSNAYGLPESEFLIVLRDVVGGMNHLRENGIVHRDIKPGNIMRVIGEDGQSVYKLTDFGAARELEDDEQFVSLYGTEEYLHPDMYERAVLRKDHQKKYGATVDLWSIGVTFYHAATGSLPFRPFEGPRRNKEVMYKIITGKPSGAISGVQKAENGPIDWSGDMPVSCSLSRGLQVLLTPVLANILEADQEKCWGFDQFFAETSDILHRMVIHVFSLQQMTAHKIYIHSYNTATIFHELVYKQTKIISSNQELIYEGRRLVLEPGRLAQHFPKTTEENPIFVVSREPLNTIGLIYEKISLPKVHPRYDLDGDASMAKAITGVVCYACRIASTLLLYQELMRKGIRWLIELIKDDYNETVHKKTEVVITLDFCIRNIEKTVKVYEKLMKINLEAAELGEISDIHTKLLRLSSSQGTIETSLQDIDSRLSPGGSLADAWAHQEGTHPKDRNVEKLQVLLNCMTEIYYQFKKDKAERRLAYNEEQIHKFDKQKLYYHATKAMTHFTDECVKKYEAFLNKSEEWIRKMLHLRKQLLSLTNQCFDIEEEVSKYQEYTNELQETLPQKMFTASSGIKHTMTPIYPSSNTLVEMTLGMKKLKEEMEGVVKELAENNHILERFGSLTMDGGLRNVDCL
The note with it: at 0.1 µM.

Chain of Serine/threonine-protein kinase pim-1 (Homo sapiens) (P11309 whole entry, looked up): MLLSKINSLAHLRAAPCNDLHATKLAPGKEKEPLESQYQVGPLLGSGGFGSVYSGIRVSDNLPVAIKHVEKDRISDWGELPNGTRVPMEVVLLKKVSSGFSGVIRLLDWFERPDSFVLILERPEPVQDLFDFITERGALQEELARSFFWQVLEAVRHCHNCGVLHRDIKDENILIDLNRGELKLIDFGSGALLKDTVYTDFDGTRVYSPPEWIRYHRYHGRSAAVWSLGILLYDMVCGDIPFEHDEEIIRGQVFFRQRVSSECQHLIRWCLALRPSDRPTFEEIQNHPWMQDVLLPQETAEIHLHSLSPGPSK
Chain of Serine/threonine-protein kinase MARK2 (Homo sapiens) (Q7KZI7 whole entry, the tested form may be a part): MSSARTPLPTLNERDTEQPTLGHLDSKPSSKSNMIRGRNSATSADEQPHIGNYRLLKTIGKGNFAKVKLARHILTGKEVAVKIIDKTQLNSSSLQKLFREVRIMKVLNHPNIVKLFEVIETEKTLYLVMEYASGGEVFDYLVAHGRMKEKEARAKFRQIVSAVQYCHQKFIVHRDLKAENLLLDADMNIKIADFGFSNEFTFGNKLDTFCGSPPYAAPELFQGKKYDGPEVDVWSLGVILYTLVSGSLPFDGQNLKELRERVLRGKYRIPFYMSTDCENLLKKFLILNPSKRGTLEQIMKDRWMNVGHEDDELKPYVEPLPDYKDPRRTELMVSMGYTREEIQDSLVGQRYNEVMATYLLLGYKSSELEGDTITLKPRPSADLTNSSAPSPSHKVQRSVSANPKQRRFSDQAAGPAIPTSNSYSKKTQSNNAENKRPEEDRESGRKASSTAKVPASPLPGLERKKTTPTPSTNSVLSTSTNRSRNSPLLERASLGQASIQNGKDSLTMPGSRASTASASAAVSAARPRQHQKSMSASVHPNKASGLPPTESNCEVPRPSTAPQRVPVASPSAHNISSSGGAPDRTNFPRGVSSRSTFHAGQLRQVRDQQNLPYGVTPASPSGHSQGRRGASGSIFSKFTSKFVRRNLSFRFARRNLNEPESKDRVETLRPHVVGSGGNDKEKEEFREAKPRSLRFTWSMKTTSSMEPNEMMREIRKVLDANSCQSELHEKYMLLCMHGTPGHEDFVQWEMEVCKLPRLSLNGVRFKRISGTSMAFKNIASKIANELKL
Chain of Serine/threonine-protein kinase SIK1 (Homo sapiens) (P57059 whole entry): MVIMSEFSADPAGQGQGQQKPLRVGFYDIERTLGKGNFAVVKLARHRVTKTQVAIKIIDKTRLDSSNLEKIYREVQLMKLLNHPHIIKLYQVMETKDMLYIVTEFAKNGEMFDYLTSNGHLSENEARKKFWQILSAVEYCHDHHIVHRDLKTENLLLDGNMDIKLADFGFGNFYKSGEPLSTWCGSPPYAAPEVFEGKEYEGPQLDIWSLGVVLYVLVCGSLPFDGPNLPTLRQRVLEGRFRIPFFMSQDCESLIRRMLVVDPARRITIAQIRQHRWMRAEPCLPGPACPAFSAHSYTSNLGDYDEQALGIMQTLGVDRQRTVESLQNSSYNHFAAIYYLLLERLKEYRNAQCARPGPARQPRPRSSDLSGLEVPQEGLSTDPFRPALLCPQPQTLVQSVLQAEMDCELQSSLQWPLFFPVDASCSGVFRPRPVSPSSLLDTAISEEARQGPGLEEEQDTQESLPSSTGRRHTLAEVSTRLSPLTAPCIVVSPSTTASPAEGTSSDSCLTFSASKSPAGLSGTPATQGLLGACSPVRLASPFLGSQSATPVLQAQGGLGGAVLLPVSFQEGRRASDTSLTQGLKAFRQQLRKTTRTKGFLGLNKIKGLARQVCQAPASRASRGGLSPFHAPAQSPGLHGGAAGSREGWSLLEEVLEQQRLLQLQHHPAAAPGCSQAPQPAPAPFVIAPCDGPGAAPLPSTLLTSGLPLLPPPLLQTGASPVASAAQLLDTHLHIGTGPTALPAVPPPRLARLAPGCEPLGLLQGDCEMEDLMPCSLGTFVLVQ
Chain of PAS domain-containing serine/threonine-protein kinase (Homo sapiens) (Q96RG2 whole entry, the tested form may be a part): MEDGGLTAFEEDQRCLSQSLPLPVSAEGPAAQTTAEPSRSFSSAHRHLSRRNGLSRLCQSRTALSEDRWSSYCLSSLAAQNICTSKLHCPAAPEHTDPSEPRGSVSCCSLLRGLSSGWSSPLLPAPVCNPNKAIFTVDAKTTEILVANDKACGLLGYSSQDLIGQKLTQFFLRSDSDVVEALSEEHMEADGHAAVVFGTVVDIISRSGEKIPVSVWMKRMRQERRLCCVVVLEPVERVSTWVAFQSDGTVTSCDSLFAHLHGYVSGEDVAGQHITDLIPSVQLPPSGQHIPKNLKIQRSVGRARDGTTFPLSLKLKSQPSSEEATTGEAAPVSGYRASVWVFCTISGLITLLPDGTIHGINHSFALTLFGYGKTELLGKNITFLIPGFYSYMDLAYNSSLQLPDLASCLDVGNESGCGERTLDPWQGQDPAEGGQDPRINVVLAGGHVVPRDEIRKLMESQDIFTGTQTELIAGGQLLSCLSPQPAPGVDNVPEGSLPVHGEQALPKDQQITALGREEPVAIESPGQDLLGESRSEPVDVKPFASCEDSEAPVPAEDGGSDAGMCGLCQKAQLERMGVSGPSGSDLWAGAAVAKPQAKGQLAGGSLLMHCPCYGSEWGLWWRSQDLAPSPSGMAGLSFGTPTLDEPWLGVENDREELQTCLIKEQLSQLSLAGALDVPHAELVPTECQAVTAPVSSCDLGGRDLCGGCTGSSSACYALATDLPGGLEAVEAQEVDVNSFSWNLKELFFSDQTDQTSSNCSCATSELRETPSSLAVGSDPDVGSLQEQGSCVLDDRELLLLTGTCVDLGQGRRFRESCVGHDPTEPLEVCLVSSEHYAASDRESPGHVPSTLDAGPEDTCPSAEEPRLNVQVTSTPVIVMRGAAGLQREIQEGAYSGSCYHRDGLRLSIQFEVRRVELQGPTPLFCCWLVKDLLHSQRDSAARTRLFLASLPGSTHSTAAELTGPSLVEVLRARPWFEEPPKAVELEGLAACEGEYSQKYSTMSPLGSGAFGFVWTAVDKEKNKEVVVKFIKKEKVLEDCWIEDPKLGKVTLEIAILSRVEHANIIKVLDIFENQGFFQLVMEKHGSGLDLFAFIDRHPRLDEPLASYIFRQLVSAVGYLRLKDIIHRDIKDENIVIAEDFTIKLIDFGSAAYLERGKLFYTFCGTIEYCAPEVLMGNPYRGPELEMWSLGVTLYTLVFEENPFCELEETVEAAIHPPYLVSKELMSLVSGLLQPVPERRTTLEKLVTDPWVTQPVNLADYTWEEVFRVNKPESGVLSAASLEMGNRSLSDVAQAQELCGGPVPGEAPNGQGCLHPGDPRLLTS

Take `[O-][S+]1CCN(Cc2ccc(-c3ccc4ncnc(Nc5ccc(OCc6ccccc6)c(F)c5)c4c3)o2)CC1`: the inhibition in [1] is 0.88%; in assay [2], -0.22%; in [3] it was -1.35%; in [4] it was 1.18%; in assay [5] it was -5.45%; in assay [6] it was 2.22%. Further, the inhibition is 0.5% in assay [7]; 0.8% in assay [8]; 0.1% in assay [9]; -0.49% in assay [10]; 0.23% in assay [11]; -1.55% in assay [12]. Besides, the inhibition in assay [13] was -1.98%; in assay [14], 0.41%; in assay [15] it was -0.19%; in assay [16], 3.06%; in [17], 3.96%; in assay [18] it was 3.09%. For the same compound, the values for the inhibition in [19] and in [20] were 5.38% and 1.1%, respectively.
With `Cc1cccc(-c2n[nH]cc2-c2ccc3ncccc3n2)n1`, the inhibition in [1] was -0.03%; in assay [2], -0.24%; in [3], 1.18%; in [4], 1.19%; in assay [5], 2.02%; in [6], -0.65%. The inhibition in assay [7] was -0.32%; in assay [8], -0.24%; in [9], 0.02%; in [10], 0.22%; in [11], -0.16%; in assay [12] it was -1.47%. Also, the inhibition in assay [13] was -1.14%; in [14], 0.08%; in assay [15], 0.05%; in assay [16] it was -0.73%; in assay [17], 3.97%; in [18], 3.18%. For the same compound, the inhibition in assay [19] is 13.8%; in assay [20], -2.48%.
As for `c1cnn2ncc(-c3ccnc(Nc4ccc5c(c4)OCCO5)n3)c2c1`, the inhibition in assay [1] is 14.3%; in assay [2], -0.33%; in [3], 0.82%; in [4], 5.46%; in [5], 27.6%; in assay [6] it was 7.04%. For the same compound, the inhibition in assay [7] was 17.1%; in assay [8], 0.98%; in assay [9] it was 7.95%; in [10], 0.25%; in assay [11], 4.39%; in assay [12] it was 0.84%. Further, the inhibition is 16.2% in assay [13]; 1.78% in [14]; 2.58% in assay [15]; 9.87% in assay [16]; 20.4% in assay [17]; 11.1% in assay [18]. Further, the inhibition worked out at 17.7% in assay [19] and 3.41% in assay [20].
`COc1cc(C)c(NC(=O)CN(C)C)cc1Nc1nc(Nc2cccc(F)c2C(N)=O)c2cc[nH]c2n1`: the inhibition in assay [1] was -0.1%; in assay [2], -0.35%; in assay [3] it was -3.17%; in assay [4], 8.46%; in [5], 43.5%; in assay [6] it was 4.74%. In addition, the inhibition in assay [7] came out at 8.82%; in assay [8], 8.2%; in assay [9], 43.2%; in [10], 0.16%; in assay [11] it was 2.33%; in [12], 0.35%. Further, the inhibition was determined as 16.3% in assay [13]; 0.4% in assay [14]; 1.56% in assay [15]; 1.57% in assay [16]; 5.28% in [17]; 0.18% in [18]. Besides, the values for the inhibition in assay [19] and in assay [20] were -4.44% and 1.95%, respectively.
Consider `Cc1cc(O)cc(C)c1/C=C/c1cncc(-c2nn[nH]n2)c1`, for which the inhibition was 3.29% in [1]; -0.17% in assay [2]; -1.14% in assay [3]; 6.07% in assay [4]; 4.92% in assay [5]; 4.78% in assay [6]. Also, the inhibition in [7] is 2.82%; in [8] it was 0.66%; in assay [9] it was 1.59%; in assay [10], -3.3%; in [11] it was -2.91%; in [12], -1.97%. The inhibition is -0.67% in assay [13]; 1.58% in assay [14]; 1.02% in assay [15]; 56.2% in [16]; 94.7% in [17]; 6.01% in assay [18]. Further, the inhibition in assay [19] was determined as 53.7%; in assay [20], 1.57%.
As to `NS(=O)(=O)c1ccc(N/N=C2\C(=O)Nc3ccc(C(=O)NCCc4c[nH]cn4)cc32)cc1`, the inhibition in [1] is 40.4%; in assay [2], 0.48%; in [3], -3.06%; in [4], 14.2%; in [5], 58.7%; in assay [6], 8.35%. Further, the inhibition stood at 24% in assay [7]; 10.5% in assay [8]; 51.7% in [9]; 3.79% in assay [10]; 24.7% in [11]; 4.71% in assay [12]. In addition, the inhibition in [13] turned out to be 44.7%; in [14], 1.41%; in assay [15] it was 2.5%; in assay [16], 11.7%; in [17], 32.5%; in assay [18], 6.36%. The inhibition amounted to 16.9% in assay [19] and 3.67% in assay [20].
With `CCN1CCC(CC(=O)Nc2n[nH]c3nc(-c4cccs4)c(Br)cc23)CC1`, the inhibition in assay [1] was 0.15%; in [2] it was -0.58%; in [3], -1.17%; in assay [4] it was 2.37%; in [5] it was 5.36%; in [6], -4.86%. In addition, the inhibition in assay [7] was -3.7%; in assay [8] it was 0.1%; in assay [9], 3.88%; in [10], 0.19%; in [11], 1.48%; in assay [12] it was -0.6%. For the same compound, the inhibition in [13] is 5.95%; in assay [14] it was -1.45%; in [15], -0.83%; in assay [16] it was -7.57%; in assay [17], -6.71%; in assay [19], -4.25%. For the same compound, the inhibition in [20] was -0.25%.
